# From PubChem
# Cruzain inh Det – cruzain (T. cruzi) inhibition with detergent; P25779; purified cruzain, Z-FR-AMC fluorescence, 0.01% Triton; Potency, µM, without a hit: max response, negative = inhibition, usual class: inhibitors; hit rate 0.43% among 200,000; AID 1478;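 note: plate controls were neutral wells for no effect and buffer without enzyme for full effect; nearly all actives have a fitted effect of over 40% in size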
#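 Detergent-containing arm of a paired screen for aggregation-based inhibition: 0.01% Triton X-100 present. Cruzain at 1.5 nM cleaved 2 uM Z-FR-AMC at pH 5.5 with 5 mM DTT; AMC fluorescence gain over 60 s measured activity.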
# Cruzain noTriton – blocks cruzain activity in detergent-free assay; Potency, µM, inactives show max response, negative = inhibition, most hits filed as inhibitors; hit rate 2.3% among 200,000; AID 1476; purified cruzain, Z-FR-AMC fluorescence, no detergent; P25779;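 note: plate controls were enzyme without inhibitor for no effect and buffer without enzyme for full effect; nearly all actives have a fitted effect of over 40% in size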
#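 Detergent-free condition (0.00005% Triton X-100) in acetate buffer pH 5.5 with DTT. 1.5 nM enzyme and compound were pre-mixed 15 min, then 2 uM Z-FR-AMC substrate added; reaction progress from fluorescence change between first and third reads (60 s).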
# Papain counter – blocks papain protease activity, flagging nonselective cruzain hits; hit rate 41% among 410; Potency, µM, without a hit: max response, negative = inhibition, most hits filed as inhibitors; AID 2161; purified papain, Z-FR-AMC fluorescence cleavage; shares compounds with Cruzain inh Det;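 note: 0% = no-compound wells and -100% = no-enzyme wells; nearly all actives have a fitted effect of over 35% in size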
# Target sequence (P00784 whole entry, looked up): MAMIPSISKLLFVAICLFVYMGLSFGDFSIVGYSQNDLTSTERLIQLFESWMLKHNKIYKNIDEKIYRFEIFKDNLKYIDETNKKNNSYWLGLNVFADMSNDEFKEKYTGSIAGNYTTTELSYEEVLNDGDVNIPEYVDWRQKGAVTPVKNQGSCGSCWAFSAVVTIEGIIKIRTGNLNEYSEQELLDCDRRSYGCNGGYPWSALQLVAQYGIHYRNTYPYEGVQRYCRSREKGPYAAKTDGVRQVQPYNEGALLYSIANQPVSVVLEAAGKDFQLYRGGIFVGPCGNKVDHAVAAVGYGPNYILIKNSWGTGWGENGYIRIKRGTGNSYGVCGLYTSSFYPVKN
# The depositor's hits bear a star; ? = inconclusive; / = no result shown; ! = a repeat was not active. A selection: hits, their analogues and other compounds. The true share with any hit is near 2.4%. Calls come from the whole dose curve; as a rule, active = well fitted curve in the direction sought with a large enough effect; inconclusive = small, poorly fitted or top-dose-only effect, or another doubt; inactive = no such curve, though single readings can be large; an effect the other way counts as inactive or inconclusive. Potency is the fitted concentration of half-maximal effect.
SMILES,Cruzain inh Det,Cruzain noTriton,Papain counter
Cc1cc(N2CCN(C)CC2)nc2ccc(NC(=O)Nc3cccc(Cl)c3)cc12,-8%,4%,/
Cc1ccc(S(=O)(=O)N[C@@H](Cc2ccccc2)C(=O)CCl)cc1,7.1µM*,3.2µM*,16µM*!
Cc1cc(C(=O)Nc2nc(C)c(C(=O)N(C)C)s2)ccc1[N+](=O)[O-],-4%,-5%,/
O=C(/C=C/c1cccs1)N1CCN(c2ccccc2F)CC1,-6%,-6%,/
Nc1nc2n(n1)C(c1ccc(F)cc1)CC(c1ccc(F)cc1)N2 (stereo not drawn),0%,1%,/
O=C(Nc1ccc2ccccc2c1)[C@H]1C[C@@H]1[C@H](NP(=O)(c1ccccc1)c1ccccc1)c1ccccc1,-5%,?,/
CO[C@@H](CCOCc1ccccc1)C[C@H]1O[C@H](C(=O)OC(C)C)C=C[C@@H]1C,5%,?,/
O=C(NCc1ccc(Cl)cc1)c1cc2ccccc2o1,-6%,-6%,/
CCc1ccc(OC(=O)CSc2nnc(-c3ccc4c(c3)OCO4)o2)cc1,-3%,8%,/
Cc1ccc2sc(N3CCN(C(=O)C4COc5ccccc5O4)CC3)nc2c1C (stereo not drawn),2%,18%,/
CCN(CC)CCNc1ncnc2c1[nH]c1ccc(OC)cc12,4%,?,/
COC(=O)c1cc2oc(C)cc2n1Cc1ccc(C)cc1,-1%,-7%,/
COc1ccccc1CNC(=O)CCn1c(=O)c2cccn2c2cccnc21,-1%,13%,/
CC(C)C[C@H](N)c1nnc(S(=O)(=O)Cc2ccc(F)cc2)o1,13µM*,13µM*,3%
COc1cn(CC(=O)Nc2ccc(C)cc2C)c(CN2CCCCC2)cc1=O,3%,9%,/
CS(=O)(=O)O[C@H]1CN2CCC1CC2,2%,2%,/
CCOC(=O)c1cc2c(=O)n3ccccc3nc2n(Cc2ccco2)c1=NC(=O)c1cccnc1,16µM*,-4%,-58%
COCC(C)NC(=O)Cn1c(SCc2ccccc2)nc2ccccc21 (stereo not drawn),/,/,-8%
C/C(=N/O)c1ccc2cc(Br)c3ccccc3c2c1,-6%,0%,/
CCOC(=O)Oc1ccc2c(=O)c(Oc3cccc(C)c3)coc2c1,-5%,-11%,/
O=C(CNC(=O)c1ccccc1)OC(C(=O)Nc1cc(C(F)(F)F)ccc1Cl)c1ccccc1 (stereo not drawn),7.1µM*,10µM*,-17%
COc1ccccc1CCNC(=O)Cc1c(C)c2cc3c(C(C)(C)C)coc3c(C)c2oc1=O,4%,-19%,/
CCCCNC(=O)Cn1c(SCc2ccccc2C)nc2ccncc21,/,/,-3%
CCCNC(=O)Cn1c(SCc2ccccc2C)nc2ccncc21,/,/,1%
O=C(CNC(=O)C1CCCCC1)OCCOc1ccccc1,/,/,-6%
SMILES,Cruzain inh Det,Cruzain noTriton,Papain counter
C/C(CC(=O)Nc1ccc(Cl)c(Cl)c1)=N\NC(N)=S,0.5µM*,0.32µM*,-15%
CCCN(CCC)c1nc(N)nc(C#N)n1,/,/,2µM*
COc1cccc(-c2nn3c(-c4ccccn4)nnc3s2)c1,-2%,1%,/
COC(=O)c1nnc(C(=O)NCc2ccccc2)c2[nH]c3ccccc3c12,2%,-4%,/
NC(Cc1cnc[nH]1)C(=O)Nc1ccc2ccccc2c1 (stereo not drawn),3%,-11%,/
CCOC(=O)[C@H](CCc1ccccc1)N[C@@H](C)C(=O)N1[C@H](C(=O)O)C[C@H]2CCCC[C@@H]21,2%,?,11%
O=c1cc(-c2ccccc2)c2ccc3c(c2o1)CN(Cc1ccccc1)CO3,-25%,?,/
Cc1ccc(S(=O)(=O)N[C@@H](CCCCN)C(=O)CCl)cc1,0.79µM*,1µM*,4µM*
N#Cc1c(N)n(CCNC(=O)c2ccc(Cl)cc2)c2nc3ccccc3nc12,-4%,9%,/
O=C(Cn1nc(Cc2cccnc2)c2ccccc2c1=O)Nc1ccc(F)c(Cl)c1,-5%,-2%,/
CCCN1C(=O)C2(c3ccccc31)c1c(oc3ccccc3c1=O)C(=O)N2CCO (stereo not drawn),1%,-3%,/
CC1CCN(C(=O)Cn2cc(SCc3cccc(F)c3)c3ccccc32)CC1,-8%,-21%,/
Cn1cccc1C(=O)N1CCC2(CCCN(c3ccncc3)C2)CC1,1%,-7%,/
Cc1ccc(Cn2cc(S(=O)(=O)c3ccc(Cl)cc3)c(=O)c3cc(F)ccc32)cc1,0%,?,/
CCN(c1ccccc1)c1nc(C#N)nc(N(CC)c2ccccc2)n1,/,/,3.2µM*
CCNc1nc(C#N)nc(N2CCCCC2)n1,/,/,2.5µM*
